Measured values published in PubChem BioAssay (NCATS).
Active and inactive are the calls of the source. Calls come from the whole dose curve; as a rule, active = well fitted activation curve with a large enough effect; inconclusive = small, poorly fitted or top-dose-only effect; inactive = flat fitted curve, though single readings scatter.

Experiment: Confirmation and Secondary Assay for Modulators of Hemoglobin Beta Chain Splicing at IVS2 705 locus (AID 930); note: % of control where 0% means no effect
Details: HeLa EGFP-705 splicing reporter, GFP fluorescence, 48 h; series mostly up to 46.1 µM; activation: at the top concentration
Source text: NIH Chemical Genomics Center [NCGC] NIH Molecular Libraries Screening Centers Network [MLSCN] MLSCN Grant: 1 X01 MH080684-01 PI Name: Dr. Ryszard Kole NCGC Assay Overview: Modulation of Alternative Splicing as Therapy Abnormal splicing is associated with a number of diseases, including cancer and genetic diseases such as cystic fibrosis, muscular dystrophy and beta-thalassemia. Alteration of disease associated splicing patterns provides a promising target for treatment. […] Mutations in the second intron of the b-globin gene at positions 654 or 705 are clinically relevant and cause mis-splicing which results in an out of frame gene product. […] EGFP-705 HeLa Cells as screen system. HeLa cell lines were stably transfected with a construct in which the EGFP (enhanced green fluorescent protein) cDNA was interrupted by the second intron of the beta-globin gene (IVS2-705). The ISV2 intron contains mutations which cause mis-splicing of EGFP and premature termination of EGFP which results in a nonfluorescent protein product. […] Expression of the transgene was driven by the CMV promoter. We concluded that a low molecular weight compound, which restored correct splicing of intron 2 would also generate functional EGFP protein, resulting in a fluorescent signal. Thus, the HeLa cells that express the EGFP-705 construct can be used for validation of splice site specificity of compounds identified in primary screening of the ISV2 654 construct.
NCGC Assay Protocol Summary: Confirmatory Screening. Freshly thawed HeLa EGFP-705 cells were seeded in 5 ul of optimem media (Invitrogen) containing 2 % fetal calf serum (Hyclone) and 1x penicillin/streptomycin (Invitrogen) at a concentration of 500 cells per well in 1536-well plates. Cells were incubated overnight at 37C in 5% CO2. The next day, cells were treated with DMSO, 500 nM antisense ISV2 654 PNA control oligo, or library compound and allowed to grow at 37C in 5% CO2 for 2 days. The PNA oligo blocked the mutation site in the intron and allowed proper (wild type) splicing to occur, resulting in full length EGFP expression and also allowed for optimization of the assay parameters. Plates were read in the Acumen Explorer (TTP Labtech) using 488 nm laser excitation and 500-520 nm emission PMT filter in a 1 x 8 uM capture mode. Fluorescnet objects ranging in size from 5 to 250 uM were measured and the total peak GFP intensity for each well was used for data analysis. Keywords: Thalassemia, beta-thalassemia, beta-globin, EGFP, ISV2 654, ISV2 705, SSO, PNA, antisense, splicing, MLSMR, MLSCN, NIH Roadmap, qHTS, NCGC

SMILES | activation | outcome
CC(C(=O)O)c1cccc(C(=O)c2ccccc2)c1 (stereo not given) | 0.535% (inactive) | 
Clc1ccccc1C(c1ccccc1)(c1ccccc1)n1ccnc1 | 0.318% (inactive) | 
OCCN1CCN(CCCN2c3ccccc3Sc3ccc(C(F)(F)F)cc32)CC1 | 2.51% (inactive) | 
Cc1ccc(C(=O)Nc2ccc(S(=O)(=O)O)c3cc(S(=O)(=O)O)cc(S(=O)(=O)O)c23)cc1NC(=O)c1cccc(NC(=O)Nc2cccc(C(=O)Nc3cc(C(=O)Nc4ccc(S(=O)(=O)O)c5cc(S(=O)(=O)O)cc(S(=O)(=O)O)c45)ccc3C)c2)c1 | 1.39% [at 38.3 µM] (inactive) | 
CC(=O)OCC(CCn1cnc2cnc(N)nc21)COC(C)=O | 1.87% (inactive) | 
CCC1(c2ccccc2)C(=O)NCNC1=O | -0.74% (inactive) | 
Cc1cc(C(C)(C)C)cc(C)c1CC1=NCCN1 | -0.0074% (inactive) | 
CN1C(C(=O)Nc2ccccn2)=C(O)c2ccccc2S1(=O)=O | -1.27% (inactive) | 
CN1CCN(CCCN2c3ccccc3Sc3ccc(Cl)cc32)CC1 | 0.29% (inactive) | 
Cn1c(=O)c2[nH]cnc2n(C)c1=O | 4.11% (inactive) | 
CCCCc1oc2ccccc2c1C(=O)c1cc(I)c(OCCN(CC)CC)c(I)c1 | -0.764% [at 38.3 µM] (inactive) | 
Cc1cc(C(C)(C)C)c(O)c(C)c1CC1=NCCN1 | 0.123% (inactive) | 
CN1CCN(C2=Nc3cc(Cl)ccc3Nc3ccccc32)CC1 | -1.08% (inactive) | 
Clc1ccc2c(c1)C(N1CCNCC1)=Nc1ccccc1O2 | -0.836% [at 38.3 µM] (inactive) | 
CC1COc2c(N3CCN(C)CC3)c(F)cc3c(=O)c(C(=O)O)cn1c23 (stereo not given) |  | inactive
CC12CC3CC(C)(C1)CC(N)(C3)C2 | 0.796% (inactive) | 
CN(C)CCOC(c1ccccc1)c1ccccc1 | 1.23% (inactive) | 
O=C(C1CCCCC1)N1CC(=O)N2CCc3ccccc3C2C1 (stereo not given) | 0.504% (inactive) | 
CN(C)CCCN1c2ccccc2CCc2ccc(Cl)cc21 | -0.515% [at 38.3 µM] (inactive) | 
NC(=O)NO | 0.598% (inactive) | 

SMILES | activation | outcome
CC(C)C(=O)Nc1ccc([N+](=O)[O-])c(C(F)(F)F)c1 | -1.18% (inactive) | 
CN(C)C(=N)N=C(N)N | -0.739% (inactive) | 
Clc1ccc(C(c2ccccc2Cl)C(Cl)Cl)cc1 (stereo not given) | -1.38% (inactive) | 
CS(=O)(=O)Nc1ccc([N+](=O)[O-])cc1Oc1ccccc1 | 2.41% (inactive) | 
COc1ccccc1OCCNCC(O)COc1cccc2[nH]c3ccccc3c12 (stereo not given) | 4.84% (inactive) | 
O=c1[nH]cc(F)c(=O)[nH]1 | -0.5% (inactive) | 
CN(C)C(=O)C(CCN1CCC(O)(c2ccc(Cl)cc2)CC1)(c1ccccc1)c1ccccc1 | 1.02% (inactive) | 
NCCc1cnc[nH]1 | 2.07% (inactive) | 
Nc1ccn([C@H]2CC[C@@H](CO)O2)c(=O)n1 | 1.24% (inactive) | 
Cn1c(=O)c2c(ncn2C)n(C)c1=O | 0.283% (inactive) | 
Cc1ccccc1N1C(=O)c2cc(S(N)(=O)=O)c(Cl)cc2NC1C (stereo not given) | 1.49% (inactive) | 
CNCCCC12CCC(c3ccccc31)c1ccccc12 | 0.56% (inactive) | 
O=C1c2c(O)ccc(O)c2C(=O)c2c(NCCNCCO)ccc(NCCNCCO)c21 | 1.58% (inactive) | 
NC12CC3CC(CC(C3)C1)C2 | 0.708% (inactive) | 
CCc1cccc2c3c([nH]c12)C(CC)(CC(=O)O)OCC3 (stereo not given) | 0.816% (inactive) | 
OCCN(CCO)c1nc(N2CCCCC2)c2nc(N(CCO)CCO)nc(N3CCCCC3)c2n1 | 4.31% (inactive) | 
CN(C)c1nc(N(C)C)nc(N(C)C)n1 | 1.82% (inactive) | 
O=c1c(O)c(-c2ccc(O)c(O)c2)oc2cc(O)cc(O)c12 | 60.5% [at 38.3 µM] (inactive) | 
CC(C)Cc1ccc(C(C)C(=O)O)cc1 (stereo not given) | 0.462% (inactive) | 
O=C(CCCN1CCC(O)(c2ccc(Cl)cc2)CC1)c1ccc(F)cc1 | 1.86% (inactive) | 
